In PubChem BioAssay (NCI):
Compounds without any hit were thinned out: in the full panel of roughly 83,000, 20% have a hit.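 The endpoint reported here, percent growth, reads 100 for growth as untreated, 0 for no net growth and -100 for all cells dead.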 Activity calls are given as the source filed them. How the source made its calls: active means growth percent below 10; inactive means the rest.

Key:
Experiment in all cases: NCI-60 one-dose screen, 48 h (100 = growth as untreated, 0 = no growth, -100 = all killed)
HCT-15 colon = tested on: HCT-15 colon
HT29 colon = settings: 10 µM unless noted
SNB-75 CNS = tested on: SNB-75 CNS
SNB-19 CNS = tested on: SNB-19 CNS
U251 CNS = tested on: U251 CNS
PC-3 prostate = settings: 10 µM unless noted
SK-MEL-5 melanoma = tested on: SK-MEL-5 melanoma
UACC-62 melanoma = settings: 10 µM unless noted
LOX IMVI melanoma = tested on: LOX IMVI melanoma
SK-MEL-28 melanoma = tested on: SK-MEL-28 melanoma

Measured: growth

O=NN(c1ccccc1)c1ccccc1
inactive: HCT-15 colon; 10 µM unless noted 103% | HT29 colon 119% | SNB-75 CNS; 10 µM unless noted 101% | SNB-19 CNS; 10 µM unless noted 106% | U251 CNS; 10 µM unless noted 99.2% | PC-3 prostate 98% | SK-MEL-5 melanoma; 10 µM unless noted 98.6% | UACC-62 melanoma 95.4% | LOX IMVI melanoma; 10 µM unless noted 100% | SK-MEL-28 melanoma; 10 µM unless noted 114%

CC[C@H](C)[C@H](NC(=O)CN(C)C)C(=O)N(C)[C@H](C[C@@H](OC(C)=O)c1nc(C(=O)NC23CC(C(=O)OC)(C2)C3)cs1)C(C)C
inactive: HCT-15 colon; 10 µM unless noted 21.6% | SNB-75 CNS; 10 µM unless noted 45.1% | SNB-19 CNS; 10 µM unless noted 41.5% | U251 CNS; 10 µM unless noted 13.5% | PC-3 prostate 25.8% | SK-MEL-5 melanoma; 10 µM unless noted 12.6% | UACC-62 melanoma 24.4% | LOX IMVI melanoma; 10 µM unless noted 19.7% | SK-MEL-28 melanoma; 10 µM unless noted 66.4%
active: HT29 colon -1.6%

COc1ccc2c(c1)c(-c1nc(-c3c[nH]c4ncccc34)cs1)cn2CCCCN1CCOCC1
inactive: SNB-75 CNS; 10 µM unless noted 40.1% | SNB-19 CNS; 10 µM unless noted 52.4% | PC-3 prostate 30.1% | SK-MEL-5 melanoma; 10 µM unless noted 26% | UACC-62 melanoma 20.4%
active: HCT-15 colon; 10 µM unless noted -31.7% | HT29 colon -84.4% | U251 CNS; 10 µM unless noted 4.84% | LOX IMVI melanoma; 10 µM unless noted -34.7% | SK-MEL-28 melanoma; 10 µM unless noted -90.3%

CN1[C@@H](CC(=O)c2ccccc2)CCC[C@H]1CC(=O)c1ccccc1
inactive: HCT-15 colon; 10 µM unless noted 97.1% | HT29 colon 108% | SNB-75 CNS; 10 µM unless noted 90.6% | SNB-19 CNS; 10 µM unless noted 98.4% | U251 CNS; 10 µM unless noted 103% | PC-3 prostate 93% | SK-MEL-5 melanoma; 10 µM unless noted 102% | UACC-62 melanoma 97.7% | LOX IMVI melanoma; 10 µM unless noted 93.8% | SK-MEL-28 melanoma; 10 µM unless noted 103%

CC(=O)OCC1OC([S-])C(OC(C)=O)C(OC(C)=O)C1OC(C)=O.[Au+].c1ccc(CN2[CH-]N(Cc3ccccc3)C(c3ccccc3)=C2c2ccccc2)cc1
inactive: SNB-75 CNS; 4.75 µM 26.1% | SK-MEL-5 melanoma; 10 µM 16.8% | SK-MEL-28 melanoma; 4.75 µM 10% | SK-MEL-28 melanoma; 10 µM 20.2%
active: HCT-15 colon; 4.75 µM -57.5% | HCT-15 colon; 10 µM -79.8% | SNB-75 CNS; 10 µM 3.87% | SNB-19 CNS; 4.75 µM -49.9% | SNB-19 CNS; 10 µM -80.3% | U251 CNS; 4.75 µM -72.4% | U251 CNS; 10 µM -84% | SK-MEL-5 melanoma; 4.75 µM -50.5% | LOX IMVI melanoma; 4.75 µM -82.1% | LOX IMVI melanoma; 10 µM -86.2%

Oc1ccccc1C=NCCN=Cc1ccccc1O.[Fe]
active: LOX IMVI melanoma; 10 µM unless noted -80.2%
inactive: HCT-15 colon; 10 µM unless noted 101% | HT29 colon 72.4% | SNB-75 CNS; 10 µM unless noted 77.2% | SNB-19 CNS; 10 µM unless noted 87.1% | U251 CNS; 10 µM unless noted 26.4% | PC-3 prostate 79.2% | SK-MEL-5 melanoma; 10 µM unless noted 66.5% | UACC-62 melanoma 58.4% | SK-MEL-28 melanoma; 10 µM unless noted 117%

S=P(SP(=S)(c1ccccc1)c1ccccc1)(c1ccccc1)c1ccccc1
inactive: HCT-15 colon; 10 µM unless noted 97% | HT29 colon 101% | SNB-75 CNS; 10 µM unless noted 91.2% | SNB-19 CNS; 10 µM unless noted 103% | U251 CNS; 10 µM unless noted 101% | PC-3 prostate 93.5% | SK-MEL-5 melanoma; 10 µM unless noted 99.9% | UACC-62 melanoma 88.7% | LOX IMVI melanoma; 10 µM unless noted 98.5% | SK-MEL-28 melanoma; 10 µM unless noted 111%

CC[C@H](C)[C@H](NC(=O)CN(C)C)C(=O)N(C)[C@H](C[C@@H](OC(C)=O)c1nc(C(=O)NC23C4C5C2C2C3C4C52C(=O)OC)cs1)C(C)C (some centres undefined)
active: HT29 colon 2.31% | SK-MEL-5 melanoma; 10 µM unless noted 5.45%
inactive: HCT-15 colon; 10 µM unless noted 14.7% | SNB-75 CNS; 10 µM unless noted 30.1% | SNB-19 CNS; 10 µM unless noted 40.2% | U251 CNS; 10 µM unless noted 16.7% | PC-3 prostate 25.6% | UACC-62 melanoma 29.9% | LOX IMVI melanoma; 10 µM unless noted 15.3% | SK-MEL-28 melanoma; 10 µM unless noted 61.5%

C[C@]12CC[C@H]3[C@@H](C[C@@H]4SC(Nc5cccc(F)c5)=N[C@@]45CC(=O)CC[C@]35C)[C@@H]1CCC2=O
active: HCT-15 colon; 10 µM unless noted 6.88% | HT29 colon -3.32% | LOX IMVI melanoma; 10 µM unless noted 6.22%
inactive: SNB-75 CNS; 10 µM unless noted 18.7% | SNB-19 CNS; 10 µM unless noted 62.8% | U251 CNS; 10 µM unless noted 15.7% | PC-3 prostate 19.1% | SK-MEL-5 melanoma; 10 µM unless noted 32.1% | UACC-62 melanoma 37.5% | SK-MEL-28 melanoma; 10 µM unless noted 39.4%

CC[PH+](CC)CC.O=COC1OC([S-])C(OC=O)C(OC=O)C1OC=O.[Au+] (centres undefined)
active: HCT-15 colon; 10 µM unless noted -74.9% | HT29 colon -54% | SNB-75 CNS; 10 µM unless noted -24.2% | SNB-19 CNS; 10 µM unless noted -99.1% | U251 CNS; 10 µM unless noted -99.5% | PC-3 prostate -7.17% | SK-MEL-5 melanoma; 10 µM unless noted -96.7% | UACC-62 melanoma -99% | LOX IMVI melanoma; 10 µM unless noted -89.4% | SK-MEL-28 melanoma; 10 µM unless noted -92.1%

O=[N+]([O-])c1ccc(OCc2ccc(S(=O)(=O)F)c(Cl)c2)c(Cl)c1
inactive: HCT-15 colon; 10 µM unless noted 84.6% | HT29 colon 99.2% | SNB-75 CNS; 10 µM unless noted 92.8% | SNB-19 CNS; 10 µM unless noted 108% | U251 CNS; 10 µM unless noted 107% | PC-3 prostate 91.4% | SK-MEL-5 melanoma; 10 µM unless noted 99.6% | UACC-62 melanoma 92.6% | LOX IMVI melanoma; 10 µM unless noted 93% | SK-MEL-28 melanoma; 10 µM unless noted 119%

CC[C@H](C)[C@H]1O[C@]2(C=C[C@@H]1C)C[C@@H]1C[C@@H](C/C=C(\C)[C@@H](O[C@H]3C[C@H](OC)[C@@H](O[C@H]4C[C@H](OC)[C@@H](NC)[C@H](C)O4)[C@H](C)O3)[C@@H](C)/C=C/C=C3\CO[C@@H]4[C@H](O)C(C)=C[C@@H](C(=O)O1)[C@]34O)O2
inactive: SNB-19 CNS; 10 µM unless noted 13.7%
active: HCT-15 colon; 10 µM unless noted -70.2% | HT29 colon -64.3% | SNB-75 CNS; 10 µM unless noted -72.7% | U251 CNS; 10 µM unless noted -88.7% | PC-3 prostate -16.2% | SK-MEL-5 melanoma; 10 µM unless noted -95.5% | UACC-62 melanoma -53.1% | LOX IMVI melanoma; 10 µM unless noted -92.3% | SK-MEL-28 melanoma; 10 µM unless noted -79.2%
